The list is not random: actives were taken first. Their share in the collection is about 12%.
Sfp inh: inhibitors of Bacillus subtilis Sfp phosphopantetheinyl transferase. AID 1490. hit rate 3.5% among 310,000. Biochemical Sfp PPTase activity, qHTS. Q9F4F7. Potency, µM, for inactives: largest response in the series, negative = inhibition, most hits filed as inhibitors;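 further: the enzyme is Sfp with the accession as filed and its product quenches rhodamine fluorescence; 0% = enzyme reaction without inhibitor and -100% = no enzyme wells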
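After 15 min at room temperature with compound, 15 nM Sfp received 5 uM rhodamine-CoA plus 12.5 uM BHQ-2-ybbR (50 mM Hepes pH 7.6, 10 mM MgCl2). Rate came from the fluorescence difference over 30 min, ex 525/em 598 nm.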
G9a inh: inhibitors of human histone lysine methyltransferase G9a; AID 504332; hit rate 8.8% among 350,000; Q96KQ7; G9a H3K9 monomethylation, AlphaScreen, 2 h; Potency, µM (highest dose often 102 µM), for the others: at the top dose activity, negative = inhibition, hits mostly inhibitors; further: on the % scale 0 is the no-effect control and ±100 the full control effect; nearly all actives have a fitted effect of over 75% in size
Target sequence (Q96KQ7 913-1193 limits assumed): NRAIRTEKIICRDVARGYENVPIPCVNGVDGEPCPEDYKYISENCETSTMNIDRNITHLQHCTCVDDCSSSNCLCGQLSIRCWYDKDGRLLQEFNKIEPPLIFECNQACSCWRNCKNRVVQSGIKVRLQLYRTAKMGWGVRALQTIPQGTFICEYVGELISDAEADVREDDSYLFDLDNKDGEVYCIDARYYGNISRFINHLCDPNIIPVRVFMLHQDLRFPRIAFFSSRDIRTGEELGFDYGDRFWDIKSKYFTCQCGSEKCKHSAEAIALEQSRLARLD
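Quantitative HTS format: methyltransferase activity on a biotin-tagged H3K9 peptide is measured by AlphaScreen, using a rabbit anti-monomethyl-H3K9 antibody with streptavidin donor and anti-IgG acceptor beads. Final levels are 20 nM enzyme, 500 nM peptide, 20 uM SAM; 2 h RT.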
BAZ2B inh: BAZ2B (human) inhibition | Q9UIF8 | AlphaScreen BAZ2B-H3K14Ac peptide displacement | Potency, µM (series often up to 114 µM), without a hit: at the highest dose activity change, negative = inhibition, most hits filed as inhibitors | AID 504333 | hit rate 4.4% among 360,000; further: on the % scale 0 is the no-effect control and ±100 the full control effect; nearly all actives have a fitted effect of over 60% in size
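AlphaScreen displacement of biotin-H3(5-23)K14Ac peptide (50 nM final) from BAZ2B (50 nM final) in PBS pH 7.4, 0.01% Tween-20; complex preformed 30 min RT, then compounds (top 110 uM) 30 min RT, beads 20 min dark.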
JMJD2A Tudor: blocks the human JMJD2A Tudor domain; AID 504339; AlphaScreen JMJD2A-Tudor / H3K4me3 peptide binding; Potency, µM (titrated, usually from 114 µM), inactives show top-dose activity change, negative = inhibition, usual class: inhibitors; O75164; hit rate 4.4% among 390,000; further: on the % scale 0 is the no-effect control and ±100 the full control effect; nearly all actives have a fitted effect of over 50% in size
HP1b binding inh: HP1-beta chromodomain-methylated histone interaction inhibition | P83916 | AlphaScreen HP1-beta / biotin-H3K9me3 peptide binding | Potency, µM (top dose mostly 114 µM), inactives show at the highest dose activity change, negative = inhibition, hits mostly inhibitors | hit rate 0.56% among 390,000 | AID 540317; further: nearly all actives have a fitted effect of over 70% in size
Target sequence (P83916 whole entry, looked up): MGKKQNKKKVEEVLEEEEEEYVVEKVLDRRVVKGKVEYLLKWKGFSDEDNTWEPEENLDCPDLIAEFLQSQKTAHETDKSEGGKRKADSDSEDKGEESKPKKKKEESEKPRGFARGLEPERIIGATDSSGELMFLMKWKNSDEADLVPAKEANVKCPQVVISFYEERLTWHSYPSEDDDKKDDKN
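Compound inhibition of the preformed complex between 50 nM HP1-beta and 50 nM biotinylated H3K9me3 peptide was read by AlphaScreen. Buffer was PBS pH 7.4 with 0.01% Tween-20. Incubations ran 30 min at room temperature, with 10 ug/mL donor/acceptor beads.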
* = called active by the depositor; ? = inconclusive; . = no result given; [ ] = another dose, or the depositor's remark. The call rests on the fitted dose curve; in most records, active means well fitted curve in the direction sought with a large enough effect; inconclusive means small, poorly fitted or top-dose-only effect, or another doubt; inactive means no such curve, though single readings can be large; an effect the other way counts as inactive or inconclusive. Potency means the concentration at half of the fitted maximal effect.

SMILES	Sfp inh	G9a inh	BAZ2B inh	JMJD2A Tudor	HP1b binding inh
CC(=O)Nc1ccc(SCC(c2ccccc2)N2CCN(C)CCC2=O)cc1 (stereo unspecified)	-7%	.	.	-11%	15%
O=C1C2Sc3[nH]c(=O)sc3C(c3ccccc3)C2C(=O)N1c1ccc(Cl)cc1 (stereo unspecified)	-10%	36%[0.501 µM]	?	?	-4%
Cc1ccccc1-c1nnc(SCC(=O)N(CC(C)C)c2c(N)n(CC(C)C)c(=O)[nH]c2=O)n1C	14%	50µM*	-7%	15%	24%
CCc1ccccc1NC(=O)CCS(=O)(=O)c1ccc(C)cc1	13%	13%[2.33 µM]	12%	-4%	27%
O=C1C(Cl)=C(N2CCOCC2)C(=O)N1c1cccc(C(F)(F)F)c1	-1%	79µM*	8%	-12%	72%
Cc1cccc(C(=O)NCc2nnc(SCC(=O)NC3=NCCS3)n2C)c1	3%	-45%	5%	40µM*	16%
Nc1cc(=O)[nH]c(SCCSc2cc(Cl)ccc2Cl)n1	-12%	57%	4%	-7%	13%
CC12CCC(C(=O)N(CSC(=S)N/N=C\c3ccccc3O)C1=O)C2(C)C (stereo unspecified)	38%	4.5µM*	2.8µM*	40µM*	-15%
COc1ccc(C(=S)N2CCOCC2)cc1OS(=O)(=O)c1ccc(Br)cc1	-5%	45µM*	-39%	-27%	-11%
N#CCOc1ccccc1CNC[C@H]1O[C@@H](n2cnc(C(N)=O)n2)[C@H](O)[C@@H]1O	.	.	.	-6%	40%
Cc1cc(OCCN2CCOCC2)nc2ccccc12	11%	?	-32%	-9%	20%
Cc1nn(S(=O)(=O)c2ccc(C(C)C)cc2)c(C)c1S(=O)(=O)N1CCOCC1	20%	35µM*	?	79µM*	41%
COC(=O)CCN1CCN(S(=O)(=O)c2ccc3c(c2)OCCO3)CC1	.	29%[2.33 µM]	7%	0%	38%
O=C(CCS(=O)(=O)c1ccccc1)Nc1ncc([N+](=O)[O-])s1	9%	45µM*	-1%	-6%	7%
COc1ccc(NC(=O)CN(C)C(=O)c2ccc(-c3ccccc3Cl)o2)cc1	.	40µM*	-30%	-18%	15%
CC(NC(=O)c1cc(S(=O)(=O)N2CCCC2)ccc1Cl)c1ccccn1 (stereo unspecified)	.	-6%[2.33 µM]	4%	0%	34%
Cc1[nH][nH]c(=O)c1C(c1c(C)[nH][nH]c1=O)c1cn(Cc2ccccc2Cl)c2ccccc12	-11%	14µM*	?	?	?
Cc1ccc(C)c(Cn2c(=O)n(-c3ccccc3)c(=O)c3c4c(sc32)CCCC4)c1	.	-30%[59 µM]	1%	-4%	41%
COc1ccc(OC)c(C2CC(=O)NC(SC)=C2C#N)c1 (stereo unspecified)	0%	?	6%	-14%	38%
CN(/N=C/c1ccccc1O)C(=S)c1ccccc1	?	.	?	?	-5%
CC(C)CN(C(=O)CN1CCN(c2ccc(O)cc2)CC1)c1c(N)n(CC(C)C)c(=O)[nH]c1=O	25µM*	?	-6%	?	50µM*
O=C1NC[C@H](c2ccccc2)N1	-13%	.	.	.	.
CC(C)C[C@H](NC(=O)OC(C)(C)C)c1n[nH]c(=S)n1N	-52%	10µM*	-18%	4%	27%
C#CCn1cc(/C=N/Nc2nc3ccccc3[nH]2)c2ccccc21	11µM*	50µM*	40µM*	50µM*	?
O=C(COc1ccccc1O)NNc1ccccc1	7%	16µM*	-4%	2%	40%
SMILES	Sfp inh	G9a inh	BAZ2B inh	JMJD2A Tudor	HP1b binding inh
CC(C)Cc1c2c([nH]c(=S)c1C#N)CCCC2	2µM*	2.2µM*	-30%	56µM*	-24%
CCOC(=O)N/N=C1/C[C@@H](O)[C@@H](O)[C@@H]2[C@@H]3C(=O)N([C@@H](C)c4ccccc4)C(=O)[C@H]3CC[C@H]12	10%	.	.	.	.
O=C(O)c1cc(N=Cc2c(O)c3ccccc3oc2=O)ccc1O	?	50µM*	-20%	-22%	12%
COCCn1c(SCC(=O)c2ccc(OC)cc2)nc2cc(C(=O)NC3CCCC3)ccc2c1=O	.	-5%[59 µM]	3%	12%	23%
C#CCOCCOCCOCCNc1nc(N2CCN(C(=O)C([C@@H](C)CC)n3cc(C(N)Cc4ccc(O)cc4)nn3)CC2)nc(N2CCN(C(=O)[C@H](CCC(=O)O)n3cc(C(N)[C@H](C)CC)nn3)CC2)n1 (stereo partly specified)	-7%	13%[12.7 µM]	79µM*	?	24%
Cc1cc2c(c(=O)o1)C1O[C@](CCCCN3C(=O)c4ccccc4C3=O)(Cc3cc(C#N)ccc31)O2	-2%	.	-6%[22.9 µM]	.	.
Cc1ccc(C(=O)NCCC(=O)NCc2ccco2)cc1	17%	?	-21%	-3%	33%
Nc1ccccc1Sc1ccc(C(=O)c2ccccc2C(=O)O)cc1[N+](=O)[O-]	?	20µM*	-35%	?	1%
CC(C)C(C(=O)O)N1C(=O)/C(=C/C=C/c2ccco2)SC1=S (stereo unspecified)	20µM*	3.5µM*	4.5µM*	3.5µM*	?
c1ccc(-c2csc(Nc3ccccn3)n2)cc1	-15%	-7%	-36%	-29%	13%
CCN1C(=O)[C@H]2[C@@H](c3ccc(OC)cc3)N3C(=O)CN(CCOC)C(=O)[C@@]3(C)[C@H]2C1=O	19%	20%	-3%	-6%	32%
Cc1nn(-c2ccccc2)c(C)c1NC(=O)COC(=O)CC(C)c1ccccc1 (stereo unspecified)	.	?	8%	16µM*	27%
CC(/C=N/n1c(-c2cccnc2)n[nH]c1=S)=C\c1ccco1	-27%	1.3µM*	-35%	4µM*	-33%
COc1ccc(-n2c(Cc3cccn3C)nnc2SCC(=O)NCc2ccc(F)cc2)cc1	-12%	45µM*	?	-32%	5%
CN1CCN(C(=O)c2ccc3c(c2)N(Cc2ccc(F)cc2)C(=O)c2ccccc2S3(=O)=O)CC1	.	?	-17%	-15%	21%
COC(=O)c1n[nH]c2ccccc12	14%	-5%[59 µM]	4%	-10%	10%
Cc1cc(C)cc(N(C(=O)Cn2nnc3ccccc32)C(C(=O)NCc2ccco2)c2ccncc2)c1 (stereo unspecified)	45µM*	?	-3%	14%	24%
O=C(Nc1ccc2c(c1)ncn2C1CCCCC1)c1ccco1	-18%	32µM*	-8%	-6%[57.1 µM]	45%
